Laboratory results from PubChem BioAssay AID2061323 (National Center for Advancing Translational Sciences (NCATS), 2025).
Inconclusive results are not listed. Activity calls are given as the source filed them. Calls come from the whole dose curve; as a rule, active = well fitted inhibition curve with a large enough effect; inconclusive = small, poorly fitted or top-dose-only effect; inactive = flat fitted curve, though single readings scatter.

test: Identification of antibody-drug conjugate (ADC) payloads which are substrates of ATP-binding cassette drug efflux transporters: ABCG2-HEK293-R5 cell line; settings: ABCG2-HEK293-R5 viability, CellTiter-Glo ATP luminescence, 48 h
Text: Antibody-drug conjugates (ADCs) feature an antibody recognizing a specific protein joined to a potent toxic payload. Numerous antibody-drug conjugates have received FDA approval; however, clinical resistance arises. Resistance mechanisms include decreased expression or mutation of the antibody target, impaired payload release, or increased expression of ATP-binding cassette (ABC) efflux transporters associated with multidrug resistance. We therefore sought to characterize the interaction of ABC multidrug transporters with ADC payloads. We performed a high-throughput screen with 27 common ADC payloads using cells lines expressing ABC transporters P-glycoprotein (P-gp, encoded by ABCB1) or ABCG2 (encoded by ABCG2). Confirmatory assays were also performed using cells transfected to express P-gp, ABCG2, or MRP1 (encoded by ABCC1). Several commonly used ADC payloads were substrates of P-gp, including calicheamicin gamma1, monomethyl auristatin E, DM1, and DM4. All the pyrrolobenzodiazepines tested - SJG136, SGD-1882, SG2057, and SG3199 - were substrates of P-gp, ABCG2, and MRP1. […] These findings highlight the risk of transporter-mediated resistance with certain ADC payloads and underscore the importance of selecting payloads that evade ABC transporter recognition in future ADC development.
HEK-293 cells were transfected with empty vector (pcDNA) or vector containing the human ABCB1 (MDR-19), ABCG2 (R-5), or ABCC1 gene (MRP1) and were maintained in EMEM with 2 mg/mL G418 added to maintain transporter expression. The HeLa derivative KB-3-1 and the P-gp overexpressing KB-8-5-11 subline were maintained in DMEM; KB-8-5-11 additionally received 100 ng/mL colchicine. H460 parental cells were obtained from the Division of Cancer Treatment and Diagnosis Tumor Repository, National Cancer Institute at Frederick, MD and were cultured in RPMI. The ABCG2 expressing subline H460 MX20 was generated by selecting H460 cells in 20 nM mitoxantrone. Media in all cases was supplemented with 10% FBS and 1% penicillin-streptomycin. We explored 27 common ADC payloads, in two orthogonal, paired cell line sets-a drug selected and transfected set for each transporter--to identify substrates of the ABC transporters P-gp and ABCG2. Compounds were sourced from Levena Biopharma (San Diego, CA), Selleck Chem (Houston, TX), ChemieTek (Indianapolis, IN), or Microsource Discovery Systems (Gaylordsville, CT). Screening was performed as previously described. Briefly, cells were plated at a density of 500 cells/well in 1536 well plates with compounds added using a 1536-head pin tool (Kalypsys, San Diego CA). Cells were incubated with cytotoxic drugs and processed with CellTiter Glo reagent (Promega, Madison, WI) to determine viability after 48 hours. […]

SMILES | Potency
CC[C@H](C)[C@@H]([C@@H](CC(=O)N1CCC[C@H]1[C@H](OC)[C@@H](C)C(=O)N[C@H](C)[C@@H](O)c1ccccc1)OC)N(C)C(=O)[C@@H](NC(=O)[C@H](C(C)C)N(C)C)C(C)C | 8.4 nM (active)
CC[C@@]1(O)C(=O)OCc2c1cc1n(c2=O)Cc2cc3ccccc3nc2-1 | 13.4 nM (active)
COc1cc2cc(c1Cl)N(C)C(=O)C[C@H](OC(=O)[C@H](C)N(C)C(=O)CCC(C)(C)S)[C@]1(C)OC1[C@H](C)C1C[C@@](O)(NC(=O)O1)[C@H](OC)/C=C/C=C(\C)C2 (some centres undefined) | 2.4 nM (active)
COc1cc2cc(C(=O)N3C[C@@H](CCl)c4c3cc(O)c3ccccc43)[nH]c2c(OC)c1OC | 21.2 nM (active)
